# Measurements: PubChem BioAssay (NCATS)
# Inconclusive results are not listed. Entries that show only a call come without a potency. Active and inactive are the calls of the source. The call rests on the fitted dose curve; in most records, active means well fitted curve in the direction sought with a large enough effect; inconclusive means small, poorly fitted or top-dose-only effect, or another doubt; inactive means no such curve, though single readings can be large; an effect the other way counts as inactive or inconclusive.
# What was measured:
# [1] = Quantitative High-Throughput drug screen in 47 multiple myeloma cell lines against the NCATS MIPE library collection: ARD_JJKsccE7 cell viability assay (AID 1918929); details: ARD myeloma cell line viability, CellTiter-Glo, 48 h; series mostly up to 45.8 µM
# Outline: (§1)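 Approved and investigational drugs from MIPE 4.0 were added by pin tool to 500 cells per well. After 48 hours at 37C, ATP-based CellTiter-Glo luminescence indicated remaining viability.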
# [2] = Quantitative High-Throughput drug screen in 47 multiple myeloma cell lines against the NCATS MIPE library collection: KMM1_JCRB cell viability assay (AID 1918960); details: KMM1 myeloma viability, CellTiter-Glo ATP luminescence, 48 h; series mostly up to 45.8 µM; further: nearly all actives have a fitted effect of over 30% in size
# Outline: (§2)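 Each line was plated at 500 cells/well and treated 48 h with library drugs. Viability came from CellTiter-Glo luminescence relative to DMSO and cell-free medium controls.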
# [3] = Quantitative High-Throughput drug screen in 47 multiple myeloma cell lines against the NCATS MIPE library collection: INA6_PLB cell viability assay (AID 1918965; further: nearly all actives have a fitted effect of over 55% in size); details: INA6 myeloma viability, CellTiter-Glo ATP luminescence, 48 h; series mostly up to 45.8 µM
# Outline: (§3)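 CellTiter-Glo luminescence (ATP) after 48 h compound exposure, 37C/5% CO2; 500 cells/well; MIPE 4.0 approved/investigational drugs pinned in; DMSO = 100%, media only = 0% viability.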
# [4] = Quantitative High-Throughput drug screen in 47 multiple myeloma cell lines against the NCATS MIPE library collection: Karpas620_DSMZ cell viability assay (AID 1918959); details: Karpas620 myeloma viability, CellTiter-Glo ATP luminescence, 48 h; series mostly up to 45.8 µM; further: nearly all actives have a fitted effect of over 30% in size
# Outline: (§4)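 Steps: seed 500 cells per well; pin-transfer MIPE 4.0 library; incubate 48 h at 37C, 5% CO2, humidified; add CellTiter-Glo, 5 min room temperature; read luminescence.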
# [5] = Quantitative High-Throughput drug screen in 47 multiple myeloma cell lines against the NCATS MIPE library collection: KHM11_PLB cell viability assay (AID 1918962); details: KHM11 myeloma cell viability, CellTiter-Glo ATP luminescence, 48 h; series mostly up to 45.8 µM; further: nearly all actives have a fitted effect of over 35% in size
# Outline: as §4
# [6] = Quantitative High-Throughput drug screen in 47 multiple myeloma cell lines against the NCATS MIPE library collection: JIM3_ECACC cell viability assay (AID 1918963; further: nearly all actives have a fitted effect of over 35% in size); details: JIM3 myeloma viability, CellTiter-Glo ATP, 48 h; series mostly up to 45.8 µM
# Outline: as §4
# [7] = Quantitative High-Throughput drug screen in 47 multiple myeloma cell lines against the NCATS MIPE library collection: JIM1_ECACC cell viability assay (AID 1918964); details: JIM1 myeloma viability, CellTiter-Glo ATP luminescence, 48 h; series mostly up to 45.8 µM
# Outline: as §1
# [8] = Quantitative High-Throughput drug screen in 47 multiple myeloma cell lines against the NCATS MIPE library collection: ARP1_JJKsccF8 cell viability assay (AID 1918928; further: nearly all actives have a fitted effect of over 40% in size); details: ARP1 myeloma cells viability, CellTiter-Glo ATP, 48 h; series mostly up to 45.8 µM
# Outline: as §2
# [9] = Quantitative High-Throughput drug screen in 47 multiple myeloma cell lines against the NCATS MIPE library collection: Karpas417_ECACC cell viability assay (AID 1918961); details: Karpas417 myeloma viability, CellTiter-Glo ATP luminescence, 48 h; viability (% of DMSO): at 45.8 µM (top of the series) unless noted
# Outline: as §3
# Potency means the concentration at half of the fitted maximal effect.
smiles,measurement,setting,value
Cn1cnc([N+](=O)[O-])c1Sc1ncnc2nc[nH]c12,Potency,[1],1.18 µM (active)
same,Potency,[2],2.96 µM (active)
same,Potency,[3],5.26 µM (active)
Cc1c(CCOc2ccc(C(=O)O)cc2)c2cc(Cl)ccc2n1C(c1ccccc1)c1ccccc1,Potency,[1],inactive
same,Potency,[4],inactive
same,Potency,[5],inactive
same,Potency,[6],inactive
same,Potency,[7],inactive
same,Potency,[3],inactive
CCOC(=O)N[C@@H]1CC[C@@H]2[C@@H](C1)C[C@H]1C(=O)O[C@H](C)[C@H]1[C@@H]2C=Cc1ccc(-c2cccc(F)c2)cn1,Potency,[1],18.7 µM (active)
N#Cc1ccc(C(c2ccc(C#N)cc2)n2cncn2)cc1,Potency,[1],6.62 µM (active)
same,Potency,[4],18.7 µM (active)
Cc1cccc(-c2nn(C(=S)Nc3ccccc3)cc2-c2ccnc3ccccc23)n1,Potency,[8],inactive
same,Potency,[4],inactive
same,Potency,[2],inactive
same,Potency,[6],13.2 µM (active)
Cc1cc(-c2ccc(CC(=O)Nc3ccc(-c4cccnc4)cc3)cc2)ccn1,Potency,[1],16.6 µM (active)
same,Potency,[2],14.8 µM (active)
same,Potency,[6],18.7 µM (active)
same,Potency,[7],20.9 µM (active)
same,Potency,[3],13.2 µM (active)
CC(C[N+](C)(C)C)OC(N)=O (configuration not stated),Potency,[1],inactive
same,Potency,[4],inactive
same,Potency,[5],inactive
same,Potency,[6],0.0083 µM (active)
same,Potency,[7],inactive
same,Potency,[3],inactive
COc1ccccc1-c1cccc(-c2c(O)c3cc(C#N)c(Cl)cc3[nH]c2=O)c1,Potency,[8],inactive
same,Potency,[6],42.9 µM (active)
same,Potency,[3],inactive
O=C(Nc1nc2ccccc2n1CCN1CCOCC1)c1cccc([N+](=O)[O-])c1,Potency,[1],4.18 µM (active)
same,Potency,[4],7.43 µM (active)
same,Potency,[9],4.69 µM (active)
same,Potency,[6],inactive
same,Potency,[7],5.26 µM (active)
Cc1cc([C@@H](C)Nc2ccccc2C(=O)O)c2nc(N3CCOCC3)cc(=O)n2c1,Potency,[8],0.481 µM (active)
same,Potency,[6],13.6 µM (active)
same,Potency,[3],13.6 µM (active)
CCN(CC)CCCC(C)Nc1nc(C)cc(Nc2ccc3nc(C)cc(N)c3c2)n1 (configuration not stated),Potency,[1],14.8 µM (active)
same,Potency,[4],7.43 µM (active)
same,Potency,[6],inactive
same,Potency,[3],10.5 µM (active)
CC(C)NCC(O)COc1ccc(COCCOC(C)C)cc1 (configuration not stated),Potency,[8],inactive
same,Potency,[4],inactive
same,Potency,[5],inactive
same,Potency,[6],inactive
Cc1cnc(NC(=O)C2=C(O)c3ccccc3S(=O)(=O)N2C)s1,Potency,[8],inactive
same,Potency,[4],inactive
same,Potency,[2],inactive
same,Potency,[7],inactive
c1ccc(-c2nn3c(c2-c2ccnc4cc(OCCN5CCOCC5)ccc24)CCC3)nc1,Potency,[1],inactive
same,Potency,[4],inactive
same,Potency,[2],inactive
same,Potency,[6],inactive
CS(=O)(=O)c1cccc(CNc2nc(Nc3ccc4c(c3)CCC(=O)N4)ncc2C(F)(F)F)c1,Potency,[1],5.9 µM (active)
same,Potency,[4],4.69 µM (active)
same,Potency,[5],14.8 µM (active)
same,Potency,[6],18.7 µM (active)
same,Potency,[3],11.8 µM (active)
Nc1nccc(-c2ccc3noc(-c4ccc(Cl)cc4)c3c2)n1,Potency,[1],inactive
same,Potency,[4],inactive
Cc1cc2c(F)c(Oc3ncnn4cc(OC[C@@H](C)O)c(C)c34)ccc2[nH]1,Potency,[4],inactive
same,Potency,[7],inactive
same,Potency,[3],18.7 µM (active)
O=NN(CCCl)C(=O)NCCCl,Potency,[4],inactive
same,Potency,[2],inactive
same,Potency,[5],inactive
same,Potency,[6],inactive
same,Potency,[7],inactive
same,Potency,[3],inactive
O=C(C1CC1)N1CC[C@@H](Cn2c(-c3ccc(-c4ccc5occc5c4)cc3)nc3cnccc32)C1,Potency,[5],inactive
same,Potency,[3],20.9 µM (active)
COc1ccc(-c2ccc3c(N4CCOC[C@H]4C)nc(N4CCOC[C@H]4C)nc3n2)cc1CO,Potency,[3],0.0372 µM (active)
COCCNCCCn1c(C(=O)CF)c(-c2ccc(C)cc2)c2c(N)ncnc21,Potency,[6],inactive
same,Potency,[7],inactive
same,Potency,[3],16.6 µM (active)
O=S(=O)(N=Cc1c(O)ccc2ccccc12)c1cccs1,Potency,[6],3.32 µM (active)
same,Potency,[7],inactive
same,Potency,[3],2.64 µM (active)
Cn1c(=O)c(F)c(Nc2ccc(I)cc2F)c2c(=O)n(C[C@@H](O)CO)cnc21,Potency,[4],0.0118 µM (active)
same,Potency,[2],16.6 µM (active)
Cc1cn[nH]c1,Potency,[2],0.526 µM (active)
C1COC(NC(C2CC2)C2CC2)=N1,Potency,[5],inactive
same,Potency,[3],9.35 µM (active)
NCCCC(N)(C(=O)O)C(F)F (configuration not stated),Potency,[4],inactive
same,Potency,[5],inactive
same,Potency,[6],13.2 µM (active)
OC[C@H](Cc1ccccc1)Nc1nc(Oc2ccc3c(c2)CCC3)nc2c1ncn2Cc1ccc(-c2ccccc2)cc1,Potency,[7],inactive
Cc1cc(Nc2nc(N[C@@H](C)c3ncc(F)cn3)ncc2Cl)n[nH]1,Potency,[2],inactive
same,Potency,[3],5.26 µM (active)
CCCCCCCc1ccc(CCc2cccc(O)c2C(=O)O)cc1,Potency,[4],inactive
same,Potency,[6],20.9 µM (active)
same,Potency,[7],inactive
NCCc1ccc(O)c(O)c1,Potency,[4],20.9 µM (active)
same,Potency,[5],inactive
O=C(Nc1ccc(F)c(C(F)(F)F)c1)Nc1nnc(-c2ccncc2)s1,Potency,[1],inactive
same,Potency,[3],2.35 µM (active)
